Bioassay records: PubChem BioAssay, National Center for Advancing Translational Sciences (NCATS)
An excerpt weighted towards active compounds, which were near 18% of everything screened.
TGFb inhibitor = TGF-b pathway inhibition. HepG2 CAGA-GFP TGF-b/SMAD3 reporter, GFP fluorescence, 18 h; TGF-beta stimulated, 500 pg/mL final. Potency, µM (titrated, usually from 46.1 µM), usual class: inhibitors. 1.2% of 410,000 active; note: nearly all actives have a fitted effect of over 65% in size
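HEPG2 CAGA-GFP cells (1000/well, DMEM with 1% FBS) were pre-incubated 2 h at 37 degrees C, given compound by pin tool, then stimulated with TGF-beta at 500 pg/mL final for 18 h before per-cell GFP fluorescence imaging.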
TDP1 cell noCPT = qHTS for Inhibitors of human tyrosyl-DNA phosphodiesterase 1 (TDP1): qHTS in cells in absence of CPT | DT40 Tdp1-/- hTDP1 cells, no CPT, ATP luminescence, 48 h | Potency, µM (highest dose often 46.2 µM), hits mostly inhibitors | 15% of 420,000 active; note: nearly all actives have a fitted effect of over 55% in size
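Cells were dispensed at 400 per well, compounds added by pin tool, plates incubated ≥48 hr at 37 °C, then CellTiter-Glo added for 30 min at room temperature before luminescence reading. Line: DT40 Tdp1-/- complemented with hTDP1; camptothecin omitted.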
HepG2 viability = counter-screen for TGF-b inhibitors: cytotoxicity in HepG2 cells | 0.76% of 410,000 active | Potency, µM (doses to about 46.1 µM), actives largely listed as cytotoxic | HepG2 CAGA-GFP viability, ATP luminescence, 18 h
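HepG2 CAGA-GFP cells (1000/well, DMEM with 1% FBS) received compound, then TGF-beta at 500 pg/mL final, and were incubated 18 hours at 37 degrees C. Viability was read by CellTiter-Glo luminescence. Media-only wells were set as complete cell-killing and DMSO as no toxicity.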
TDP1 cell CPT = DT40-hTDP1 cell growth loss with CPT; Potency, µM (titrated, usually from 46.2 µM), most hits filed as inhibitors; 12% of 420,000 active; AID 686979; chicken DT40 Tdp1-/-;hTDP1 cells + 20 nM CPT, ATP luminescence, 48 h; note: nearly all actives have a fitted effect of over 55% in size
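Cell growth measured by CellTiter-Glo luminescence after a minimum 48 h, 37 C compound exposure with 20 nM CPT in Tdp1-knockout DT40 cells stably expressing hTDP1, seeded 400/well; qHTS titration format.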
TDP1 inh = blocks human tyrosyl-DNA phosphodiesterase 1 | recombinant TDP1, AlphaScreen DNA substrate cleavage | Potency, µM (highest dose often 130 µM), hits mostly inhibitors | 0.28% of 350,000 active | AID 485290; note: nearly all actives have a fitted effect of over 40% in size
Target sequence (Q9NUW8 whole entry, looked up): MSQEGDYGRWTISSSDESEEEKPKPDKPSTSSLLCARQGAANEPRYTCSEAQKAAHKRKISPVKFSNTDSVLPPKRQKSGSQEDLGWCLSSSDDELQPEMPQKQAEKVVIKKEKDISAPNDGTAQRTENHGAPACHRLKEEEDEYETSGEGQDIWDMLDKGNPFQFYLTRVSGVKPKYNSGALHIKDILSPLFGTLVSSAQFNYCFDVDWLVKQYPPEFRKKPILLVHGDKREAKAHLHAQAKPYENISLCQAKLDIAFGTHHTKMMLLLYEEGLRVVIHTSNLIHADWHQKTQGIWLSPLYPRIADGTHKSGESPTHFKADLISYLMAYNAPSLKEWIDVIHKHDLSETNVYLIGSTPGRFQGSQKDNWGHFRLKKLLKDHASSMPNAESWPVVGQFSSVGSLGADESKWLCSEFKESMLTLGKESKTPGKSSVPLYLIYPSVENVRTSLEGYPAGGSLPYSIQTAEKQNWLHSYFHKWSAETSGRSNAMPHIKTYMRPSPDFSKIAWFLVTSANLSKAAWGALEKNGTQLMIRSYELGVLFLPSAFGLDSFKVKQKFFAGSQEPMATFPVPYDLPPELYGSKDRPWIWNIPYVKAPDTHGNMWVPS
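E. coli-derived human Tdp1, 1 nM final. Cpd preinc 15 min RT; substrate 15 nM final, 5 min RT; AS bead mix 10 ug/ml final, 10 min RT. Signal loss = tyrosine-FITC cleavage. No-enzyme wells = max signal.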
IL1B secr inh = inflammasome signaling inhibition, IL-1 beta readout; THP-1 LPS/ATP IL-1B secretion, AlphaLISA, 16 h; active compounds read low; activity change, % at 57.5 µM; 4.7% of 360,000 active; AID 743279; in the data active = activity change below about -50%; inconclusive = mostly about -30% to -49%
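THP-1 cells pretreated 1 hr with compounds (up to 57.5 uM final), then stimulated with LPS (250 ng/mL final) plus ATP (1.25 mM final); secreted IL-1B measured by AlphaLISA after 16 hr, decreased signal indicating inhibition.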
Large screens that a line does not name were inactive. Unless noted, calls come from the whole dose curve; as a rule, active = well fitted curve in the direction sought with a large enough effect; inconclusive = small, poorly fitted or top-dose-only effect, or another doubt; inactive = no such curve, though single readings can be large; an effect the other way counts as inactive or inconclusive.

Cc1cccc(N2CCN(C(=O)C3CCCN(S(=O)(=O)c4ccc5c(c4)oc(=O)n5C)C3)CC2)c1C (configuration not stated)	TGFb inhibitor inconclusive, TDP1 cell noCPT 3.66µM, TDP1 cell CPT 7.31µM (no result: IL1B secr inh)
Cc1[nH]c2ccccc2c1C1=CC(=O)C=CC1=O	TGFb inhibitor inconclusive, TDP1 cell noCPT 1.8µM, TDP1 cell CPT 1.6µM, IL1B secr inh -101 (no result: TDP1 inh)
CCOC(=O)c1c(-c2ccc(C)cc2)csc1NC(=O)CCN1CCOCC1	TDP1 cell noCPT 23µM, TDP1 cell CPT inconclusive
COc1ccc(C(=O)N2CCCCC2c2cc(C(=O)Nc3ccc(OC)cc3C)no2)cc1 (configuration not stated)	TDP1 cell noCPT inconclusive, TDP1 cell CPT inconclusive (no result: TDP1 inh)
CCCC/C=C/C(NC(=O)C(C)(C)C)c1ccccc1 (configuration not stated)	none (no result: TGFb inhibitor, TDP1 cell noCPT, HepG2 viability, TDP1 cell CPT, IL1B secr inh)
Cc1ccc(CNC(=O)c2ccc3c(c2)N(Cc2cccc(C)c2)C(=O)CS3)cc1	TDP1 cell noCPT 20.6µM, TDP1 cell CPT inconclusive (no result: IL1B secr inh)
O=C1OC2(c3ccccc31)c1cc(Br)c(O)c(Br)c1Oc1c2cc(Br)c(O)c1Br	none (no result: TGFb inhibitor, HepG2 viability, TDP1 inh, IL1B secr inh)
Cc1ccc(/C=C2/CNC/C(=C/c3ccc(C)cc3)C2=O)cc1	TGFb inhibitor 10µM, TDP1 cell noCPT 13µM, TDP1 cell CPT 7.3µM, IL1B secr inh -106 (no result: TDP1 inh)
Cc1ccc(/C=N/N2CCN(Cc3cccc4ccccc34)CC2)s1	TDP1 cell noCPT inconclusive, TDP1 cell CPT inconclusive
COC(=O)c1ccc2c(=O)n(Cc3ccc(C(=O)NC(C)C)cc3)c(=S)[nH]c2c1	TDP1 cell noCPT 23µM, TDP1 cell CPT inconclusive
O=C(C1CCN(S(=O)(=O)c2cccc3cccnc23)CC1)N1CCN(c2ccccc2)CC1	none
CCN1C(=O)[C@H]2[C@H]3[C@H](O)[C@H](O)C/C(=N/O[C@@H](C)c4cn([C@H](CO)Cc5ccccc5)nn4)[C@@H]3CC[C@@H]2C1=O	none (no result: TGFb inhibitor, TDP1 cell noCPT, HepG2 viability, TDP1 cell CPT, IL1B secr inh)
COc1ccc(OC)c(CCNC(=O)c2cnn(-c3ccc(C)cc3C)c2C2CCN(C(=O)OC(C)(C)C)CC2)c1	TGFb inhibitor inconclusive, TDP1 cell noCPT 15µM, TDP1 cell CPT 4.6µM (no result: IL1B secr inh)
O=C(c1ccc2nc[nH]c2c1)N1CCN(c2ncc(C(F)(F)F)cc2Cl)CC1	TDP1 cell noCPT 18.4µM, TDP1 cell CPT 14.6µM
S=C(NN=C(C1CC1)C1CC1)Nc1ccccc1	TDP1 cell noCPT inconclusive, TDP1 cell CPT 21µM
CCOC(=O)C1(CCOc2ccccc2)CCN(CCCn2cccn2)CC1	TDP1 cell noCPT inconclusive, TDP1 cell CPT inconclusive (no result: TDP1 inh)
COc1ccc(-c2cc(C(C)=O)c(C)n2CCC(=O)Nc2cc(C)ccc2OC)cc1	TDP1 cell noCPT 18µM, TDP1 cell CPT 16µM (no result: IL1B secr inh)
CCCCOc1ccc(Br)cc1/C(C)=N/NC1=NCCN1	TGFb inhibitor inconclusive, TDP1 cell noCPT 4.1µM, HepG2 viability 11µM, TDP1 cell CPT 4.6µM, IL1B secr inh -113
COc1ccc(S(=O)(=O)N2CCc3ccccc32)cc1C(=O)NCc1ccco1	TDP1 cell noCPT inconclusive, TDP1 inh inconclusive
COc1cccc(NS(=O)(=O)c2ccc3c(c2)N(C(C)=O)CCO3)c1	TDP1 cell CPT inconclusive
O=C(c1ccco1)N1CCCC(c2nc3c(nnn3Cc3cccc(Cl)c3)c(=O)[nH]2)C1 (configuration not stated)	TDP1 cell CPT inconclusive, IL1B secr inh inconclusive
CCn1c(=O)c(C(=O)NNC(=O)c2ccccc2F)c(O)c2ccccc21	TDP1 cell noCPT 18µM, TDP1 cell CPT inconclusive
COC(=O)c1ccc(CNc2ccc(C(C)=O)cc2)cc1	TDP1 cell noCPT 15µM, TDP1 cell CPT inconclusive (no result: TDP1 inh)
COc1ccc(C(=O)Nc2nnc(-c3ccccc3)o2)cc1OC	TDP1 cell noCPT 23.1µM, TDP1 cell CPT inconclusive
